Results filed as inconclusive are left out. A call without a number means that no potency is given here. The source made the active and inactive calls. Calls come from the whole dose curve; as a rule, active = well fitted inhibition curve with a large enough effect; inconclusive = small, poorly fitted or top-dose-only effect; inactive = flat fitted curve, though single readings scatter.
assay: qHTS for differential inhibitors of proliferation of Plasmodium falciparum line Dd2 (AID 1882); settings: Potency: Plasmodium falciparum Dd2 proliferation inhibition; series mostly up to 28.7 µM; note: nearly all actives have a fitted effect of over 65% in size
From the text: NIH Molecular Libraries Probe Production Network [MLPCN]
NIH National Institute of Allergy and Infectious Diseases [NIAID]
NIH Chemical Genomics Center [NCGC]
Assay Provider: Xinzhuan Su, NIAID
Plasmodium falciparum is a virulent malarial parasite that kills 1-2 million people worldwide each year. Transmitted by mosquitoes, the sporozoite form of the parasite enters the blood stream to infect hepatocytes, where they become merozoites that infect red blood cells (erythrocytes). Within erythrocytes, merozoites begin a […] cycle of growth and division, after which the parasite is released to infect new red blood cells. Gametocytes, which form within erythrocytes as well, circulate in the bloodstream and are ingested by the mosquito, thereby completing the life cycle. To profile malarial isolates for differential chemical responses and to identify inhibitors of malarial growth, an assay that measures P. falciparum growth and replication within erythrocytes was employed. This assay uses a DNA binding fluorescent dye (SYBR Green) to detect parasite DNA following cell lysis. Because mature erythrocytes lack DNA, only Plasmodium-derived DNA is detected. The P. falciparum line Dd2, derived from a malarial isolate from […], was used.
NCGC Assay Protocol Summary:
The SYBR Green viability assay was adapted from a method described previously (Plouffe et al., 2008). For screening 3 ul culture medium was dispensed into 1536 well black clear bottom plates (Aurora Biotechnologies) using a Multidrop Combi (Thermo Fisher Scientific Inc.), 23 nL compounds in DMSO were added by a pin tool (Kalypsys), and 5 ul of erythrocytes infected with P. falciparum line Dd2 (0.3% parasitemia, 2.5% hematocrit final concentration) were added. The plates were incubated at 37 C in a humidified incubator in 5% CO2 for 72 h, and 2 ul lysis buffer (20 mM Tris HCl, 10 mM EDTA, […]% saponin, 1.6% triton X, 10X SYBR Green I supplied as 10,000X […] by Invitrogen) was added to each well. The plates were mixed for 25 sec with gentle shaking and incubated overnight at room temperature in the dark. The following morning, fluorescence intensity at 485(14) nm excitation and 535(25) nm emission wavelengths was measured on an EnVision (Perkin Elmer) plate reader. Plate reads were normalized relative to the control inhibitor (0.29 uM artemisinin) and vehicle (DMSO) wells present on each plate and then corrected by an algorithm using vehicle-only control plates at the beginning and end of the compound plate stack.
Plouffe D, Brinker A, McNamara C, Henson K, Kato N, Kuhen K, Nagle A, Adrian F, Matzen JT, Anderson P, Nam TG, Gray NS, Chatterjee A, Janes J, Yan SF, Trager R, Caldwell JS, Schultz PG, Zhou Y, Winzeler EA. […] Proc Natl Acad Sci U S A. 2008, 105(26), pp 9059-64.
Potency is the fitted concentration of half-maximal effect.

| Structure (SMILES) | Potency |
| --- | --- |
| CC(=O)NBr | inactive |
| C[N+](C)(C)CCOC(=O)CBr | inactive |
| CCCCCCC(C)(C)c1ccc([C@@H]2C[C@H](O)CC[C@H]2CCCO)c(O)c1 | 4.47 µM (active) |
| NC(CCCCCP(=O)(O)O)C(=O)O (stereo not given) | inactive |
| O=C1CC[C@@]2(O)C3Cc4ccc(O)c5c4C2(CCN3CC2CC2)[C@H]1O5 (stereo not given in full) | inactive |
| NCCc1c[nH]c2ccc(C(N)=O)cc12 | inactive |
| Oc1ccc2c3c1O[C@H]1c4[nH]c5ccccc5c4C[C@@]4(O)C(C2)N(CC2CC2)CCC314 (stereo not given in full) | 8.91 µM (active) |
| N[C@@H](CCl)C(=O)O | inactive |
| CN(N=O)c1cc(O)ccc1O | inactive |
| C[N+]1(C)C2CCC1CC(OC(=O)c1c[nH]c3ccccc13)C2 (stereo not given) | 12.6 µM (active) |
| c1ccc2c(N3CCNCC3)cccc2c1 | 11.2 µM (active) |
| C[Se]C[C@H](N)C(=O)O | inactive |
| C[N+]1(C)CCOC(O)(c2ccc(-c3ccc(C4(O)C[N+](C)(C)CCO4)cc3)cc2)C1 (stereo not given) | inactive |
| COc1ccc2[nH]cc(CCN)c2c1 | inactive |
| C[C@@H]1O[C@H](C[N+](C)(C)C)CS1 | inactive |
| N[C@@H](Cn1oc(=O)[nH]c1=O)C(=O)O | inactive |
| CCN(CC)c1ncnc2c1ncn2[C@@H]1O[C@H](COP(=O)(O)OP(=O)(O)C(Br)(Br)P(=O)(O)O)[C@@H](O)[C@H]1O | inactive |
| CCCN(CCC)C1Cc2cc(OC)c(OC)cc2C1 | inactive |
| CC(=O)c1c(O)c(C)c(O)c(Cc2c(O)c3c(c(C(=O)/C=C/c4ccccc4)c2O)OC(C)(C)C=C3)c1O | 7.94 µM (active) |
| CNc1ccc2oc(C[C@H]3O[C@@]4(CC[C@H]3C)O[C@H]([C@H](C)C(=O)c3ccc[nH]3)[C@H](C)C[C@H]4C)nc2c1C(=O)O | 1.41 µM (active) |

| Structure (SMILES) | Potency |
| --- | --- |
| CC(N)Cc1c[nH]c2ccc(O)cc12 (stereo not given) | inactive |
| COC(=O)N1CCN(C(=O)Cc2ccc(Cl)c(Cl)c2)C(CN2CCCC2)C1 (stereo not given) | 7.94 µM (active) |
| C[C@]12Cc3cn4c(nc3C=C1CCC1C2CC[C@@]2(C)[C@H]1CC[C@@]2(O)C#N)nc1ccccc14 (stereo not given in full) | 3.55 µM (active) |
| O=C(O)c1cc[c]([Hg][Cl])cc1 | 11.2 µM (active) |
| CC(Cc1ccc(OCC(=O)O)cc1)NCC(O)c1cccc(Cl)c1 (stereo not given) | inactive |
| CCn1cnc2c(Nc3cccc(Cl)c3)nc(N[C@@H]3CCCC[C@@H]3N)nc21 | 11.2 µM (active) |
| NC(=O)c1cc(N2CC2)c([N+](=O)[O-])cc1[N+](=O)[O-] | inactive |
| Clc1ccc(N2CC3CCC(C2)N3)nn1 | inactive |
| O=S1(=O)N(CCN2CC=C(c3c[nH]c4cc(F)ccc34)CC2)c2cccc3c2N1CCC3 | 2 µM (active) |
| Clc1cc(I)cc(Cl)c1NC1=NCCN1 | inactive |
| C=CCN1CCC23c4c5ccc(O)c4O[C@H]2C(=O)CC[C@@]3(O)C1C5 (stereo not given in full) | inactive |
| CC12NC(Cc3ccccc31)c1ccccc12 (stereo not given) | 7.94 µM (active) |
| CC1(C(=O)O)C2CCC(O2)C1(C)C(=O)O (stereo not given) | 5.01 µM (active) |
| CN1C2CCC1CC(OC(c1ccccc1)c1ccc(Cl)cc1)C2 (stereo not given) | 8.91 µM (active) |
| CCCN(CCC)[C@@H]1CCc2cccc(O)c2C1 | 8.91 µM (active) |
| COc1ccc2c(c1)/C(=C/c1cnc[nH]1)C(=O)N2 | 12.6 µM (active) |
| C=CCN1CC[C@]23c4c5ccc(O)c4O[C@@H]2/C(=N/N=C2\CC[C@@]4(O)C6Cc7ccc(O)c8c7[C@@]4(CCN6CC=C)[C@@H]2O8)CC[C@@]3(O)C1C5 | 8.91 µM (active) |
| CCCN(CCC)CCc1c[nH]c2ccc(C(N)=O)cc12 | inactive |
| CCCN1CCCC2Cc3[nH]ncc3CC21 (stereo not given) | inactive |
| COc1ccc2c(c1OC)C(=O)OC2C1c2cc3c(cc2CCN1C)OCO3 (stereo not given) | inactive |
